Results taken from PubChem BioAssay AID434973 (Sanford-Burnham Center for Chemical Genomics, 2010).
Screen size: about 330,000 compounds; about 4,900 (1.5%) were called active.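 How the source made its calls: active means inhibition above about 50% at the single test dose (limit read from the data); inactive means the rest.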 Only a selection was taken, and actives are over-represented in it overall.

Each compound was assayed against Sentrin-specific protease 7 (Homo sapiens) (UniProt Q9BQF6) (assay: blockers of human SENP7 peptidase activity – biochemical, luminescence, uHTS, primary screen (AID 434973;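 further: plate controls were DMSO with enzyme for no effect and no enzyme buffer wells for full effect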)). Conditions: recombinant SENP7, Z-RLRGG-aminoluciferin luminescence, 40 min; at 5 µM; hits give high values.
For COc1ccc(N=Cc2c(O)n(C)c(=O)[nH]c2=O)cc1, the inhibition was 22.6% (inactive).
For COc1cc(Cn2c(N)c(C(=O)NCc3ccco3)c3nc4ccccc4nc32)cc(OC)c1OC, the inhibition was 80.7% (active).
With Cc1ccc(C)c(NC2=NCCCS2)c1 the inhibition was 5.92% (inactive).
With CCOC(=O)C(O)(c1ccc(N)c(OC)c1)C(F)(F)F (stereo not given) the inhibition was 3.48% (inactive).
For CCOC(=O)c1c(N)n(Cc2ccccc2)c2nc3ccccc3nc12, the inhibition was 13% (inactive).
With Cc1nc2ccc(N3CCN(C)CC3)cc2nc1C the inhibition was -4.82% (inactive).
COc1cccc(-c2nc3ccc(N4CCN(C)CC4)cc3[nH]2)c1 was tested, and the inhibition was 57.6% (active).
With NCC(O)c1ccc(O)cc1 (stereo not given) the inhibition was -7.28% (inactive).
CN1CCN(c2cc(N3CCNCC3)ccc2[N+](=O)[O-])CC1 was tested, and the inhibition was 6.98% (inactive).
In the case of CCOC(=O)c1c(N)n(CCN2CCOCC2)c2nc3ccccc3nc12, the inhibition is reported as 0.976% (inactive).
